40 sequences from the supplement of paper PMC6555819 can be followed below.

One experiment concerns FXR:RXRa (NR concentration 270 nM, RXRa partner concentration 90 nM). As to the kind of experiment: PBM binding z-score (relative to random genomic background probes); higher = stronger binding; sequences stand for … in GC…GCGATTGACAGCGTAGAATGAAGG
Put shortly: (§1)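 Binding z-scores take random background probes as their reference. They come from custom Agilent 4×180K protein-binding microarrays incubated 1 h with ligand-free nuclear receptor dimers, with antibodies against each partner (one per run) detecting binding. Scanned fluorescence was regression-normalized.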
Consider TCTCGGAGGACACGAAGGTCAGAGCTTTCCAGAG, for which the PBM binding z-score turned out to be 1.16.
The sequence GCGACTGGGGCAATGCAGGTTACCATAAGGTTGG came in with a PBM binding z-score of 0.0254.
Sequence TCTAGTTGGTCAAAGGTCACACATTCGAAATGCG showed a PBM binding z-score of 6.04.
As for CCGTCTGGGGCAGAAAGGTTACCATACCATCCGG, the PBM binding z-score amounted to 0.119.
Take GCTTACGGGTCAAAGGTTGTAGCATGAATAGAAT: the PBM binding z-score came out at 7.18.
Sequence GCTAGTTGGTCAGTAAAAGGTTACACACCGGTCG came in with a PBM binding z-score of 0.754.
ATCGAAAGGTCGACGAGCTGAGTATACACCGTTT returned a PBM binding z-score of 4.14.
For the sequence ACGATTAGTTGACTTAGGGCAACCGATACGACGC, the PBM binding z-score was -0.0158.
For TCTATTAGTTGACGGGCAACCGACGAGTCCGTTT, the PBM binding z-score was 0.51.
CAAACTAGGTCAGGGTCAAAGTCGGTTTGTGCCA yielded a PBM binding z-score of 5.97.
Turning to TCATATAGGTAATACAGGTGAAAGCCGGCATCTA, the PBM binding z-score amounted to 0.854.
Take TCTTGTAGATCAAGCAGGTAAAGAAAGCCTGAGT: the PBM binding z-score stood at 0.242.
AGAATGAGCTTATACGTAGATCAGGGAAGAAAGT displayed a PBM binding z-score of -0.818.
In turn, TCTTGTCGATCAATAGAGGTTAAGAAAGTGCGCT displayed a PBM binding z-score of 0.786.
The same measure, in the same setting: then TATATAGGGTCAAAGGCCAGAGTACGAATGTCGA, with 7.32; and CCTAGTTGGTCAGGGTCACACACGCTATAGGTAC, with 3.57.
Turning to TCGAGTAGGTTACCAATGGGGCAATCAGCTTTCT, the PBM binding z-score was -0.178.
Regarding CGTCCAAGGTCAAAGTTCAGTGAAGAGATGACGG, the PBM binding z-score is 7.9.
For ATCTCTAGGTAACCAAGTTCAGTAAATGCCGAAC, the PBM binding z-score came out at 0.686.
TCTATTAGTTGATCAGGGCAACCGAAACAGCGGA showed a PBM binding z-score of 0.646.
With AGTCAATGTTCAGGACGAGGTAACGTAAAGCACG, the PBM binding z-score was -0.0403.
Turning to ACTAGTTTGTCAGCTGAGGTCACACACAATTCGG, the PBM binding z-score was 3.55.
Still for that read-out and setting: for ATCTCTAGGGAAGACTCAGTTCAGTGAAGAACGC the value was -0.235; for ATCTCTAGGTAAGACTCAGTTCAGTGACGAACGC, 0.592; for GCTTACGGGTCAAAGGTTATTGCATGAATAGAAT, 7.79.
In turn, AGAGCGAGGGCACGCTGAGTTGATAGCAGAGTAG had a PBM binding z-score of 0.547.
GCTATTACTTGAAAGGGCAACCGAATGATTCTCG showed a PBM binding z-score of 0.128.
In turn, ACAGACAGGTGATGAAGTTAACTCAGGCTATCAT came in with a PBM binding z-score of -0.177.
Take CCTAGTTCGTCAAGGTCACACACGCTATAGGTAC: the PBM binding z-score worked out at 4.55.
For AATACAGGGTCATCGTAGGCCGGAGTACGCACAG, the PBM binding z-score amounted to 6.87.
In turn, CAATCTAGGTCACCGGAAGGTCAAAGTCCGCATG returned a PBM binding z-score of 6.51.
In turn, TCTAGTTGGTCACGGAAGTCACACACGACGGGTA displayed a PBM binding z-score of 0.525.
In turn, CCTGCTAGGTCATCGTCAGCTAATCTACAGTATG had a PBM binding z-score of 3.85.
The same measure, in the same setting: then AGTCAAAGTTCACTAGGTCACGTAAGATTCAGCT, with 6.19.
For CCGAGCAGGCCAATCTGGGTCACTCAAGGCTTGA, the PBM binding z-score is 1.11.
Same read-out and setting: then AGAATGAGGTTATTTAGATCAGGGAATTGCGGTC, with 2.23; and GCTGCTAGGTCAGGTTGGTCAGCGAACGGGTACG, with 1.22.
On the same count and under the same terms, then AGTCAAAGTTCAGGACGAGGTTACGTAAAGCACG, with 4.83.
Take CCGACTGGGGCAGCAAGGTTACCATACCATCCGG: the PBM binding z-score was -0.0165.
The same measure, in the same setting: for CCGAGTGGGGCAAAGGTTACCATACTCAGTACGA the value was 1.45.

The next experiment deals with LXRa:RXRa (NR concentration 270 nM, RXRa partner concentration 90 nM). The experiment is described as above. Put shortly:
as §1
For the sequence TCTCGGAGGACACGAAGGTCAGAGCTTTCCAGAG, the PBM binding z-score was 1.13.
In turn, GCGACTGGGGCAATGCAGGTTACCATAAGGTTGG gave a PBM binding z-score of 0.655.
In the case of TCTAGTTGGTCAAAGGTCACACATTCGAAATGCG, the PBM binding z-score was found to be 5.54.
Same read-out and setting: then CCGTCTGGGGCAGAAAGGTTACCATACCATCCGG, with 0.206.
GCTTACGGGTCAAAGGTTGTAGCATGAATAGAAT returned a PBM binding z-score of 4.99.
The sequence GCTAGTTGGTCAGTAAAAGGTTACACACCGGTCG yielded a PBM binding z-score of 1.32.
ATCGAAAGGTCGACGAGCTGAGTATACACCGTTT displayed a PBM binding z-score of 3.16.
For ACGATTAGTTGACTTAGGGCAACCGATACGACGC, the PBM binding z-score is -0.0959.
TCTATTAGTTGACGGGCAACCGACGAGTCCGTTT had a PBM binding z-score of 0.776.
For the sequence CAAACTAGGTCAGGGTCAAAGTCGGTTTGTGCCA, the PBM binding z-score is 4.32.
TCATATAGGTAATACAGGTGAAAGCCGGCATCTA yielded a PBM binding z-score of 1.36.
On to TCTTGTAGATCAAGCAGGTAAAGAAAGCCTGAGT, for which the PBM binding z-score worked out at 0.228.
On to AGAATGAGCTTATACGTAGATCAGGGAAGAAAGT, for which the PBM binding z-score was -0.491.
Consider TCTTGTCGATCAATAGAGGTTAAGAAAGTGCGCT, for which the PBM binding z-score came to 3.69.
Regarding TATATAGGGTCAAAGGCCAGAGTACGAATGTCGA, the PBM binding z-score amounted to 6.1.
As to CCTAGTTGGTCAGGGTCACACACGCTATAGGTAC, the PBM binding z-score amounted to 3.05.
For the sequence TCGAGTAGGTTACCAATGGGGCAATCAGCTTTCT, the PBM binding z-score worked out at 1.28.
The same measure, in the same setting: then CGTCCAAGGTCAAAGTTCAGTGAAGAGATGACGG, with 6.35; and ATCTCTAGGTAACCAAGTTCAGTAAATGCCGAAC, with 1.04; and TCTATTAGTTGATCAGGGCAACCGAAACAGCGGA, with 0.456.
The same measure, in the same setting: for AGTCAATGTTCAGGACGAGGTAACGTAAAGCACG the value was -0.35; for ACTAGTTTGTCAGCTGAGGTCACACACAATTCGG, 3.38; for ATCTCTAGGGAAGACTCAGTTCAGTGAAGAACGC, 0.0835.
Take ATCTCTAGGTAAGACTCAGTTCAGTGACGAACGC: the PBM binding z-score was 0.636.
Consider GCTTACGGGTCAAAGGTTATTGCATGAATAGAAT, for which the PBM binding z-score came to 5.75.
In turn, AGAGCGAGGGCACGCTGAGTTGATAGCAGAGTAG showed a PBM binding z-score of 0.397.
The same measure, in the same setting: then GCTATTACTTGAAAGGGCAACCGAATGATTCTCG, with 0.738; and ACAGACAGGTGATGAAGTTAACTCAGGCTATCAT, with -0.305.
For the sequence CCTAGTTCGTCAAGGTCACACACGCTATAGGTAC, the PBM binding z-score worked out at 3.92.
On the same count and under the same terms, then AATACAGGGTCATCGTAGGCCGGAGTACGCACAG, with 6.14; and CAATCTAGGTCACCGGAAGGTCAAAGTCCGCATG, with 6.15; and TCTAGTTGGTCACGGAAGTCACACACGACGGGTA, with 0.526.
CCTGCTAGGTCATCGTCAGCTAATCTACAGTATG came in with a PBM binding z-score of 2.89.
For AGTCAAAGTTCACTAGGTCACGTAAGATTCAGCT, the PBM binding z-score was found to be 6.11.
Regarding CCGAGCAGGCCAATCTGGGTCACTCAAGGCTTGA, the PBM binding z-score turned out to be 1.16.
In the case of AGAATGAGGTTATTTAGATCAGGGAATTGCGGTC, the PBM binding z-score stood at 1.9.
Same read-out and setting: for GCTGCTAGGTCAGGTTGGTCAGCGAACGGGTACG the value was 0.707; for AGTCAAAGTTCAGGACGAGGTTACGTAAAGCACG, 4.65; for CCGACTGGGGCAGCAAGGTTACCATACCATCCGG, -0.101.
Sequence CCGAGTGGGGCAAAGGTTACCATACTCAGTACGA yielded a PBM binding z-score of 1.82.
